We go through 10 sequences from the OligoGym collection.
Also: reference of the scale not given here.

In the first test the target is DHPS. As to the kind of experiment: pooled miR-30 sensor sort-seq; sequence = guide strand. The conditions noted are these: shRNA.
Sequence TGTGTTGATGTAAACAGCGTAG gave a sensor-assay potency score (higher = more potent) of -0.876.

The sequence TTCTGCTCCATCACCATCTGGT displayed a sensor-assay potency score (higher = more potent) of 0.0359.

The sequence TTCCAGCTTCTTCTCGATCATG yielded a sensor-assay potency score (higher = more potent) of -1.22.

In the case of TCTTCATCCTGTGACAGTGGTT, the sensor-assay potency score (higher = more potent) is -0.839.

The target in a further test is DHX35. Described as above. The conditions noted are these: shRNA.
As for TAACACAAAACAGCGCACGAGT, the sensor-assay potency score (higher = more potent) is -0.967.

With TAAGGGTTGTAAACAACCGTTG, the sensor-assay potency score (higher = more potent) is -0.768.

As for TAGACTGAGGCAACTTGTCAAA, the sensor-assay potency score (higher = more potent) is -1.05.

As for TAGGCGACAGTCTTTGTCCAGA, the sensor-assay potency score (higher = more potent) is -0.612.

In the case of TTGTAAACAACCGTTGTCCCAG, the sensor-assay potency score (higher = more potent) was -0.562.

Regarding TAAAATATGATTCCTAAGCTTG, the sensor-assay potency score (higher = more potent) was -0.148.
